Results from PubChem BioAssay.
Calls of active or inactive are those of the source. Unless noted, no rule for the calls is given here.

Assays:
[1] = test system: Wnt5a (protein binding on small-molecule microarray); test: small molecules binding Wnt5a protein – biophysical, small-molecule microarray, 635/667 nm fluorescence, primary screen (AID 1142); settings: 635 nm fluorescence, higher = more signal;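 also: fluorescence read at 667 nm with signal to noise per printed feature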
[2] = ATP-based viability of Huh7 replicon cells – cell-based, CellTiter-Glo luminescence, basal, 48 h, cytotoxicity control for HCV replication inhibitor project, primary screen (AID 1143); settings: higher = more signal, called active from +8 up or from −8 down;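 also: Huh7 hepatoma cells carrying a hepatitis C replication reporter with no stimulus; test concentration not given here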
[3] = Pseudomonas biofilm growth suppression – PAO1 strain, BacTiter-Glo luminescence, LB-PBS, primary screen (AID 1144); settings: P. aeruginosa PAO1 biofilm, 12 h, higher = more signal
[4] = basal CRE-LacZ reporter activity in PC12 – cell-based, unstimulated, primary screen (AID 1145); settings: no forskolin, luminescence, 4.5 h, higher = more signal, called active from +8 up or from −8 down
[5] = forskolin-driven CRE-LacZ activity in PC12 – cell-based, CRE-LacZ reporter, forskolin-stimulated, primary screen (AID 1146); settings: luminescence, 4.5 h, higher = more signal, called active from +8 up or from −8 down;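 also: PC12 cells with 6xCRE LacZ reporter stimulated by forskolin 10 µM; beta-galactosidase reporter signal reflecting CREB driven transcription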
[6] = molecular target: Streptavidin (Streptomyces avidinii) (UniProt P22629); test: compounds binding control protein streptavidin – biophysical, small-molecule microarray, 635/667 nm fluorescence, artefact control for SMM compound annotation, primary screen (AID 1147); settings: higher = more signal;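 also: signal reflects streptavidin binding to arrayed compounds as a control protein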
[7] = probe aInhba binding on compound microarray – biochemical, small-molecule microarray, 635/667 nm fluorescence, primary screen (AID 1148); settings: higher = more signal;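 also: score merges 667nm spot fluorescence with signal-to-noise for antibody binding to printed compounds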
Torsin-1A (Homo sapiens) [8] = molecular target: Torsin-1A (Homo sapiens) (UniProt O14656); test: TOR1A wild-type binding on microarray – cell lysate, small-molecule microarray, lysate, 635/667 nm, primary screen (AID 1149); settings: COS7 hTOR1A-WT lysate, 635 nm fluorescence, higher = more signal
Torsin-1A (Homo sapiens) [9] = molecular target: Torsin-1A (Homo sapiens) (UniProt O14656); test: torsin A mutant lysate binding on microarrays – cell lysate, small-molecule microarray, COS7 lysate, 635/667 nm fluorescence, primary screen (AID 1150); settings: COS7 hTOR1A mutant lysate, 635 nm fluorescence, higher = more signal;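 also: score pools 667 nm emission and signal to noise measuring lysate protein binding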
[10] = test system: Sonic hedgehog protein (Shh); test: Sonic hedgehog microarray binding compounds – biochemical, small-molecule microarray, 635/667 nm fluorescence, primary screen (AID 1151); settings: 635 nm fluorescence, higher = more signal;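 also: Shh protein binding to compounds spotted on small-molecule microarray slides; score combines spot fluorescence intensity with signal-to-noise across triplicate slides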

Chain of Torsin-1A (Homo sapiens) (O14656 whole entry, looked up): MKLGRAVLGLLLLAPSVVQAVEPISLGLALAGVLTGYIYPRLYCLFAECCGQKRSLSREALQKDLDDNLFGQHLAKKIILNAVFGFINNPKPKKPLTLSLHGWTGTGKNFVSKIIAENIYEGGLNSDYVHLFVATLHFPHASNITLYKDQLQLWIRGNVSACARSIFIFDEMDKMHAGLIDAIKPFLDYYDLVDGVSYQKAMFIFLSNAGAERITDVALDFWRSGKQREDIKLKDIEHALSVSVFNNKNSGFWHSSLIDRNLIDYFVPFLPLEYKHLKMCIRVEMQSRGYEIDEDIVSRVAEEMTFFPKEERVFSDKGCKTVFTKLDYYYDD
Chain of Streptavidin (Streptomyces avidinii) (P22629 whole entry, looked up): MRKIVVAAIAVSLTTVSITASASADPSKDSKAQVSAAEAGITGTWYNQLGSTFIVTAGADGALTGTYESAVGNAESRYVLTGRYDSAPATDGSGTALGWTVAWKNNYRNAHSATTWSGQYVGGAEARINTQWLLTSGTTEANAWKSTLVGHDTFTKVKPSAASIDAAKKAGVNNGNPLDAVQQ

Row | Compound | composite z-score [1] | z-score [2] | z-score [3] | z-score [4] | z-score [5] | composite z-score [6] | composite z-score [7] | composite z-score (Torsin-1A (Homo sapiens) [8]) | composite z-score (Torsin-1A (Homo sapiens) [9]) | composite z-score [10]
1 | C[N+](C)(C)CCCC[C@@H]1NC(=O)[C@@H]2C[C@H](C(=O)NCCCCCCN)[C@H](c3cccc(OCCO)c3)N2C1=O | 0.397 | 0.279 (inactive) | 0.32 (inactive) | 2.84 (inactive) | -0.618 (inactive) | 1.67 | 1.22 | 0.85 | 1.65 | 0.691
2 | C=CCC(OC(C)=O)[C@@H]1[C@@H](N(Cc2cccc3ccccc23)C(=O)Cc2ccc(OC)cc2)c2cc(OCCCO)ccc2N1C(=O)c1ccc(-c2ccccc2)cc1 (stereo not given in full) | -0.213 | -1.22 (inactive) | 1.16 (inactive) | 0.106 (inactive) | -0.375 (inactive) | 0.107 | -0.0762 | -0.452 | 0.0437 | 0.112
3 | COC(=O)[C@@]1(Cc2ccc(OC)cc2)[C@H]2c3cc(C(=O)N4CCCC4)n(CCO)c3C[C@H]2CN1C(=O)c1ccccc1 | 0.925 | -0.794 (inactive) | -0.14 (inactive) | 0.773 (inactive) | 1.41 (inactive) | 0.342 | 0.372 | -0.48 | 1.44 | -0.645
4 | [N-]=[N+]=Nc1ccccc1C[C@]1(C(=O)N2CCOCC2)COC(c2ccc(OCCCO)cc2)=N1 | 0.375 | -4.38 (inactive) | -0.33 (inactive) | 0.344 (inactive) | -0.687 (inactive) | 1.42 | 0.191 | 0.442 | 0.507 | -1.01
5 | CC(C)(C)OC(=O)CC[C@@]1(C(=O)NCC(O)CO)N=C(c2ccc(OCCCO)cc2)O[C@@H]1c1ccccc1CN=[N+]=[N-] (stereo not given in full) | 0.167 | 0.0366 (inactive) | -0.719 (inactive) | 1.98 (inactive) | -0.424 (inactive) | 1.14 | -0.0021 | 1.48 | 0.654 | -0.157
6 | O=C(Cc1ccccc1)[C@H]1C2C=CCCC(c3ccccc3)=C2CN1Cc1ccccc1 (stereo not given in full) | 0.0277 | -0.408 (inactive) | -0.886 (inactive) | 4.3 (inactive) | -0.0521 (inactive) | -0.144 | -0.0494 | 0.219 | -0.412 | 0.0701
7 | CCOC(=O)C[C@H]1[C@H](OC(=O)c2ccccc2-c2ccccc2)[C@@H](NC(=O)c2ccc3ccccc3n2)c2cc(OCCCO)ccc2N1C(=O)Cc1ccc(OC)cc1 | 0.0204 | -0.109 (inactive) | 0.485 (inactive) | 1.03 (inactive) | 0.349 (inactive) | -0.0997 | 0.0442 | 0.253 | 0.0746 | 0.336
8 | CCOC(=O)C[C@H]1[C@H](OC(=O)c2ccccc2-c2ccccc2)[C@@H](NC(=O)c2ccc3ccccc3c2)c2cc(OCCCO)ccc2N1C(=O)c1ccccc1 | 0.331 | -0.399 (inactive) | 1.6 (inactive) | 2.94 (inactive) | -0.0955 (inactive) | 0.157 | 0.102 | 0.0464 | 0.472 | 0.536
9 | O=C1C[C@]2(c3ccc([N+](=O)[O-])cc3)C(=O)N(C3CC3)c3cc(CO)ccc3[C@H]2N1CC12CC3CC(CC(C3)C1)C2 | -0.178 | -2.19 (inactive) | 0.332 (inactive) | -0.179 (inactive) | 1.23 (inactive) | -0.368 | -0.0403 | -1.26 | 0.228 | -0.7
10 | O=C1NC(=O)C2C1C=CC(C(O)c1ccco1)N2Nc1ccc(Cl)cc1Cl (stereo not given) | -0.118 | -0.483 (inactive) | -0.315 (inactive) | 0.0501 (inactive) | 0.815 (inactive) | 0.531 | -0.0986 | 0.148 | 0.672 | 0.576
11 | C=C[C@H](C)[C@H](OC(=O)Nc1ccc(SC)cc1)c1ccc(OCCO)cc1 | 0.448 | -3.53 (inactive) | 0.0722 (inactive) | 7.78 (inactive) | 1.58 (inactive) | 0.374 | -0.0221 | 0.766 | 0.937 | 1.33
12 | COc1ccc([Si](C)(C)[C@H]2[C@H](CC(=O)N3Cc4ccccc4C[C@H]3CO)O[C@@]3(C(=O)N(Cc4ccc(N5CCOC5=O)cc4)c4ccccc43)[C@@H]2C)cc1 | -0.0993 | -3.64 (inactive) | -0.3 (inactive) | 1.38 (inactive) | -1.01 (inactive) | -0.0564 | -0.176 | 0.787 | 0.438 | 2.05
13 | NCCCCCNC(=O)[C@@H]1C[C@@H]2C(=O)N[C@@H](CCCCN)C(=O)N2[C@@H]1c1ccc(O)cc1 | -0.0113 | -0.308 (inactive) | -0.148 (inactive) | 0.0205 (inactive) | -0.878 (inactive) | 0.811 | 0.217 | 0.811 | 1.59 | 1.99
14 | COc1ccc(CCNC(=O)[C@@H]2c3ccccc3C(=O)N(C3CCCCC3)[C@H]2c2ccc(CO)cc2)cc1 | 0.378 | -2.93 (inactive) | -0.0661 (inactive) | -0.295 (inactive) | -0.582 (inactive) | -0.11 | -0.0087 | -0.78 | 0.767 | -0.0203
15 | CC1CC/C=C\[C@H]2OC34C=CCN(c5ccc6ccccc6c5)C(=O)[C@H]3N(CCCO)C(=O)[C@@H]4C2C(=O)O1 (stereo not given in full) | -1.1 | 0.0518 (inactive) | 1.57 (inactive) | 0.191 (inactive) | 0.234 (inactive) | -1.1 | -0.293 | -2.88 | -1.47 | -0.749
16 | CCOC(=O)C1=C[C@@H](c2ccccc2)N(S(=O)(=O)c2ccc(C)cc2)[C@H]1c1ccc(OC)cc1 | 0.943 | -2.61 (inactive) | 0.173 (inactive) | -0.275 (inactive) | -0.0617 (inactive) | 0.689 | 0.29 | 0.162 | 0.513 | -0.0921
17 | COCCOC(=O)N1C(=O)[C@@]2(c3cc(C#CC4(O)CCCCCC4)ccc31)[C@H](c1ccc(O)cc1)N1[C@H](c3ccccc3)[C@H](c3ccccc3)OC(=O)[C@H]1[C@@H]2C(=O)N1CCN(c2ncccn2)CC1 | 0.623 | -1.53 (inactive) | -0.127 (inactive) | -0.141 (inactive) | 0.0053 (inactive) | 1.33 | -0.0918 | 0.49 | 0.813 | 0.185
18 | C=CCNC(=O)[C@@H]1[C@H]2C(=O)O[C@H](c3ccccc3)[C@H](c3ccccc3)N2[C@H](c2ccccc2OCCO)[C@@]12C(=O)Nc1ccc(C#CCCO)cc12 | 0.27 | -3.75 (inactive) | -1.2 (inactive) | -1.7 (inactive) | -1.17 (inactive) | -0.158 | 0.0111 | 0.188 | 0.527 | 2.03
19 | COc1cc(OC)c(C(O)C2C=CC3C(=O)N(Cc4ccccc4)C(=O)C3N2n2cnnc2)cc1Br (stereo not given) | 0.25 | -3.56 (inactive) | -0.664 (inactive) | 0.677 (inactive) | -1.4 (inactive) | 1.22 | -0.0087 | 2.73 | 2.4 | 0.116
20 | [N-]=[N+]=Nc1ccccc1C[C@@]1(C(=O)N2CCOCC2)N=C(c2ccc(OCCCO)cc2)O[C@@H]1c1ccccc1 | 1.21 | -4.54 (inactive) | 0.83 (inactive) | 1.64 (inactive) | -0.197 (inactive) | 0.269 | -0.135 | 0.156 | 0.53 | -0.227
21 | CN(C)C(=O)[C@]1(Cc2ccccc2CN=[N+]=[N-])N=C(c2ccc(OCCCO)cc2)O[C@@H]1c1ccccc1 | 0.682 | -5.61 (inactive) | -0.528 (inactive) | 0.502 (inactive) | -0.579 (inactive) | 0.792 | 0.111 | 0.178 | 0.729 | -0.18
22 | Cc1ccc(S[C@]2(C(=O)O)CC(=O)N(C3CCCCC3)[C@@H]2c2ccc(CO)cc2I)cc1 | 0.0473 | -0.541 (inactive) | -0.64 (inactive) | -0.269 (inactive) | 2.76 (inactive) | 1.43 | 0.239 | 0.222 | 0.919 | -0.342
23 | CCCCCCCCCC(O)C1C=CC2C(=O)N(c3ccccc3)C(=O)C2N1Nc1cc(OC)c(OC)c(OC)c1 (stereo not given) | -0.128 | -4.06 (inactive) | 0.123 (inactive) | 0.815 (inactive) | -0.262 (inactive) | 0.581 | -0.0334 | -1.45 | -0.241 | -0.511
24 | N[C@@H](Cc1ccccc1)C(=O)NCc1cn(Cc2ccccc2)nn1 | -0.0432 | 0.609 (inactive) | 0.391 (inactive) | 0.381 (inactive) | -0.644 (inactive) | 0.0584 | 0.0464 | 1.14 | 0.186 | 0.822
25 | COC(=O)[C@@H]1N=C(c2ccc(OCCCO)cc2)O[C@@H]1c1ccccc1 | -0.508 | -1.64 (inactive) | -1.06 (inactive) | -0.594 (inactive) | -1.38 (inactive) | -0.913 | -0.0762 | 1.01 | 0.695 | -0.703
26 | CCOC(=O)C[C@H]1[C@H](OC(=O)c2ccc(-c3ccccc3)cc2)[C@@H](NC(=O)CC(C)C)c2cc(OCCCO)ccc2N1C(=O)c1ccc2ccccc2n1 | -0.0361 | -0.0042 (inactive) | -0.453 (inactive) | 1.04 (inactive) | -0.428 (inactive) | 1.31 | -0.0259 | 0.0908 | 0.31 | 0.637
27 | CCCC[C@@H](O)C1=C(COc2ccccc2)C[C@H]2C(=O)N(Cc3ccccc3)C(=O)[C@H]2[C@H]1CO | -0.143 | -2.03 (inactive) | 0.436 (inactive) | 7.39 (inactive) | -0.695 (inactive) | -0.0098 | -0.239 | -0.152 | 0.107 | 0.491
28 | O=C1O[C@@H](c2ccccc2)[C@@H](c2ccccc2)N2[C@@H](c3ccc(OCCO)cc3)[C@]3(C(=O)Nc4ccc(C#CC5=CCCCC5)cc43)[C@@H](C(=O)NC[C@H](O)c3ccccc3)[C@H]12 | 0.771 | -3.51 (inactive) | -0.209 (inactive) | -0.329 (inactive) | -0.239 (inactive) | 1.5 | 0.853 | 0.411 | 1.01 | 1.38
29 | C=CC[C@@]1(C(=O)NCCCOC)N=C(c2ccc(OCCCO)cc2)O[C@@H]1c1ccccc1N=[N+]=[N-] | 0.452 | -2.67 (inactive) | -1.75 (inactive) | -0.711 (inactive) | -0.66 (inactive) | 0.77 | 0.0713 | -0.668 | -0.112 | -0.388
